The results in this text go back to the supplement of paper PMC13380429.

The test system of assay [1] is Vero E6 infected with SARS-CoV-2. The assay can be described thus: morphology score (similarity to uninfected cells); higher = more like uninfected cells. As to conditions: 24 h.
Assay [2] has the same test system. As to the kind of experiment: SARS-CoV-2 infection rate relative to infected DMSO; higher = more infection, active = 60 or less. The conditions noted are these: 24 h.

Regarding `N[C@@H](Cc1ccc(O)cc1)C(=O)O` [plovamer-acetate] (10 µM), in assay [1], the morphology score was found to be 0.0812. In addition, the SARS-CoV-2 infection rate in assay [2] is 108% (inactive).

Turning to `Clc1cccc(C(c2ccc3[nH]cnc3c2)n2ccnc2)c1` (stereo unspecified) [liarozole] (10 µM), the morphology score in assay [1] worked out at 0.138. In assay [2], the SARS-CoV-2 infection rate was 98% (inactive).

`Nc1ccc(S(=O)(=O)Nc2ccccn2)cc1` [sulfapyridine] (10 µM) showed a morphology score in assay [1] of 0.0798. Also, the SARS-CoV-2 infection rate in assay [2] was 102% (inactive).

The compound `CC(/C=C1\SC(=S)N(CC(=O)O)C1=O)=C\c1ccccc1` [epalrestat] (10 µM) yielded a morphology score in assay [1] of 0.192. Moreover, in assay [2], the SARS-CoV-2 infection rate was 106% (inactive).

`Cc1ccccc1NC(=N)Nc1ccccc1C` [ditolylguanidine] (10 µM): in assay [1], the morphology score was -0.286. Moreover, the SARS-CoV-2 infection rate in assay [2] is 117% (inactive).

In the case of `Cc1ccc2c(N3CCN(CCc4cccc(N5CCNC5=O)c4)CC3)cccc2n1` (10 µM), the morphology score in assay [1] came out at 0.325. For the same compound, the SARS-CoV-2 infection rate in assay [2] was 84% (inactive).

As for `COc1cc2c(cc1OC(C)C)[C@H](c1ccc(Cl)cc1)N(c1ccc(N(C)C[C@H]3CC[C@H](N4CCN(C)C(=O)C4)CC3)cc1)C(=O)C2` (0.833333 µM), in assay [1], the morphology score stood at 0.244. Also, the SARS-CoV-2 infection rate in assay [2] was 93.5% (inactive).

Consider `O=C(NCCN1CCOCC1)c1ccc(Cl)cc1` [moclobemide] (10 µM), for which the morphology score in assay [1] turned out to be 0.182. Moreover, the SARS-CoV-2 infection rate in assay [2] was 103% (inactive).

Regarding `CN(C)CC[C@H](CSc1ccccc1)Nc1ccc(S(=O)(=O)NC(=O)c2ccc(N3CCN(Cc4ccccc4-c4ccc(Cl)cc4)CC3)cc2)cc1[N+](=O)[O-]` (10 µM), the morphology score in assay [1] amounted to 0.105. Also, the SARS-CoV-2 infection rate in assay [2] was 108% (inactive).

`CC(C)C(=O)c1c(C(C)C)nn2ccccc12` [ibudilast] (10 µM) had a morphology score in assay [1] of 0.0924. Besides, in assay [2], the SARS-CoV-2 infection rate was 97% (inactive).

Compound `Cc1c(N)cccc1Cn1ccc(OCCc2cccs2)cc1=O` (10 µM) came in with a morphology score in assay [1] of 0.0738. Besides, in assay [2], the SARS-CoV-2 infection rate is 102% (inactive).

`CCOC(=O)Nc1cc(-c2ccc(C)c(NS(C)(=O)=O)c2)nn2c(C)nnc12` [bromosporine] (10 µM): in assay [1], the morphology score is -0.021. In assay [2], the SARS-CoV-2 infection rate is 111% (inactive).

In assay [1], `CCN(CC)CCCCNc1ncc2cc(-c3cc(OC)cc(OC)c3)c(NC(=O)NC(C)(C)C)nc2n1` (0.833333 µM) displayed a morphology score of 0.13. In assay [2], the SARS-CoV-2 infection rate was 107% (inactive).

On to `NNc1nncc2ccccc12` [hydralazine] (10 µM), for which the morphology score in assay [1] was -0.0789. Moreover, the SARS-CoV-2 infection rate in assay [2] was 104% (inactive).

In assay [1], `CCCC(=O)Nc1ccc(OCC(O)CNC(C)C)c(C(C)=O)c1` (stereo unspecified) [acebutolol] (10 µM) registered a morphology score of -0.0282. In addition, the SARS-CoV-2 infection rate in assay [2] is 113% (inactive).

In turn, `C[C@]12CCC(=O)C[C@@H]1CC[C@@H]1[C@@H]2CC[C@]2(C)[C@@H](O)CC[C@@H]12` [Dihydrotestosterone] (10 µM) gave a morphology score in assay [1] of -0.034. In addition, the SARS-CoV-2 infection rate in assay [2] was 110% (inactive).

On to `CN1CCC(OC(c2ccccc2)c2ccccc2)CC1` [diphenylpyraline] (10 µM), for which the morphology score in assay [1] came to 0.291. For the same compound, the SARS-CoV-2 infection rate in assay [2] was 82.5% (inactive).

The compound `CC(C)Cc1ccc([C@@H](C)C(=O)NS(C)(=O)=O)cc1` [reparixin] (10 µM) had a morphology score in assay [1] of 0.135. Besides, the SARS-CoV-2 infection rate in assay [2] was 100% (inactive).

In turn, `NCCCCN=C(N)N` [agmatine] (10 µM) gave a morphology score in assay [1] of 0.0302. Moreover, in assay [2], the SARS-CoV-2 infection rate was 106% (inactive).

In the case of `Cc1cccc(C(=O)O)c1O` [hydroxytoluic-acid] (10 µM), in assay [1], the morphology score is -0.137. Also, in assay [2], the SARS-CoV-2 infection rate was 106% (inactive).

In assay [1], `CC[N+](CC)(CC)CCOc1cccc(OCC[N+](CC)(CC)CC)c1OCC[N+](CC)(CC)CC` [gallamine-triethiodide] (10 µM) displayed a morphology score of -0.128. For the same compound, in assay [2], the SARS-CoV-2 infection rate is 112% (inactive).

`CCOc1ccc(Cc2nccc3cc(OCC)c(OCC)cc23)cc1OCC` [ethaverine] (10 µM) came in with a morphology score in assay [1] of 0.2. The SARS-CoV-2 infection rate in assay [2] was 100% (inactive).

In assay [1], `COc1ccc(-c2csc(NC(=O)[C@H]3CCCCN3S(=O)(=O)c3ccc(C)cc3)n2)cc1` (10 µM) showed a morphology score of 0.424. Besides, the SARS-CoV-2 infection rate in assay [2] was 61.5% (inactive).

Take `c1ccc(C2CC2)c(OCC2=NCCN2)c1` [cirazoline] (10 µM): the morphology score in assay [1] was 0.0206. Further, the SARS-CoV-2 infection rate in assay [2] is 102% (inactive).

With `CN(C(=O)c1ccc(F)cc1C(F)(F)F)C1CCN(c2nnc(-c3ccnn3C)c3ccccc23)CC1` [taladegib] (10 µM), the morphology score in assay [1] amounted to 0.0832. The SARS-CoV-2 infection rate in assay [2] was 102% (inactive).

`CCOCCn1c(N2CCCN(C)CC2)nc2ccccc21` [emedastine] (10 µM): the morphology score in assay [1] stood at 0.137. The SARS-CoV-2 infection rate in assay [2] is 100% (inactive).

With `CC(CNS(=O)(=O)C(C)C)c1ccc(-c2ccc(C#N)cc2)cc1` (stereo unspecified) (10 µM), the morphology score in assay [1] was -0.219. In assay [2], the SARS-CoV-2 infection rate is 114% (inactive).

On to `O[C@@H](Cc1ccncc1)C(Cl)(Cl)Cl` (10 µM), for which, in assay [1], the morphology score was found to be 0.21. The SARS-CoV-2 infection rate in assay [2] is 83.5% (inactive).

`O=C(C[S+]([O-])Cc1ccco1)NC/C=C\COc1cc(CN2CCCCC2)ccn1` (stereo unspecified) [lafutidine] (10 µM): in assay [1], the morphology score is 0.0534. In assay [2], the SARS-CoV-2 infection rate is 94% (inactive).

`O=C1c2ccccc2C(=O)C1c1ccccc1` [phenindione] (10 µM) had a morphology score in assay [1] of -0.000221. Moreover, in assay [2], the SARS-CoV-2 infection rate was 106% (inactive).

`Nc1nc(NC2CC2)c2ncn([C@H]3C=C[C@@H](CO)C3)c2n1` (10 µM): the morphology score in assay [1] is 0.0446. The SARS-CoV-2 infection rate in assay [2] is 102% (inactive).

`O=C(c1ccc(Cl)o1)N1CC2CNCC2C1` (stereo unspecified) (10 µM) gave a morphology score in assay [1] of 0.187. For the same compound, the SARS-CoV-2 infection rate in assay [2] was 105% (inactive).

For `CONC(=N)c1ccc(-c2ccc(-c3ccc(C(=N)NOC)cc3)o2)cc1` [pafuramidine] (10 µM), the morphology score in assay [1] came out at 0.0672. In assay [2], the SARS-CoV-2 infection rate was 106% (inactive).
